# Laboratory results taken from PubChem BioAssay AID1159580 (chemical genetic matrix, 2015).
# Hit rate of the full screen: of about 5,500 compounds, about 2,000 (36%) were called active. Not shown: some 18% with an inconclusive outcome. The list shows a part of the results. A number with no mark means an inactive call. No stated cut-off is given here; in the data, active means normalized growth mostly below about 0.91 (no sharp cut-off); inconclusive means no clear call, values can overlap the other calls; inactive means mostly above about 0.92.
# Experiment: chemical genetic growth profiling, strain panel (AID 1159580);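 further: tested at 20 µM; growth read once vehicle control cultures reached saturation at 30 °C; 1 = growth at the plate median or of vehicle wells; lower values mean less growth of the strain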
# Details: growth OD
smiles,measurement,setting,value
O=c1c(O)c(-c2ccccc2)oc2cc(O)ccc12,normalized growth,"S. cerevisiae deletion strains, locus YKL009W, strain mrt4, active compounds read low",0.932
same,normalized growth,"S. cerevisiae deletion strains, locus YKL068W, active compounds read low",0.948
same,normalized growth,"S. cerevisiae deletion strains, locus YKL085W, strain MDH1 (second series), active compounds read low",0.911 (active)
same,normalized growth,"S. cerevisiae deletion strains, locus YKL085W, strain MDH1, active compounds read low",0.911 (active)
same,normalized growth,"S. cerevisiae deletion strains, locus YKL160W, strain elf1, active compounds read low",0.772 (active)
same,normalized growth,"S. cerevisiae deletion strains, locus YKL190W, strain CNB1, active compounds read low",0.4 (active)
same,normalized growth,"S. cerevisiae deletion strains, locus YKR001C, strain vps1, active compounds read low",0.708 (active)
same,normalized growth,"S. cerevisiae deletion strains, locus YKR026C, strain gcn3, active compounds read low",0.879 (active)
same,normalized growth,"S. cerevisiae deletion strains, locus YKR091W, strain srl3, active compounds read low",0.834 (active)
same,normalized growth,"S. cerevisiae deletion strains, locus YLL001W, strain dnm1, active compounds read low",0.827 (active)
same,normalized growth,"S. cerevisiae deletion strains, locus YLL026W, active compounds read low",0.558 (active)
same,normalized growth,"S. cerevisiae deletion strains, locus YLL041C, strain sdh2, active compounds read low",0.85 (active)
same,normalized growth,"S. cerevisiae deletion strains, locus YLR027C, strain aat2, active compounds read low",0.701 (active)
same,normalized growth,"S. cerevisiae deletion strains, locus YLR039C, strain RIC1, active compounds read low",0.236 (active)
same,normalized growth,"S. cerevisiae deletion strains, locus YLR058C, strain SHM2, active compounds read low",0.514 (active)
same,normalized growth,"S. cerevisiae deletion strains, locus YLR102C, strain apc9, active compounds read low",0.935
same,normalized growth,"S. cerevisiae deletion strains, locus YLR113W, strain HOG1, active compounds read low",1
same,normalized growth,"S. cerevisiae deletion strains, locus YLR221C, strain rsa3, active compounds read low",0.759 (active)
same,normalized growth,"S. cerevisiae deletion strains, locus YLR258W, strain gsy2, active compounds read low",0.699 (active)
same,normalized growth,"S. cerevisiae deletion strains, locus YLR262C, strain YPT6 (second series), active compounds read low",0.341 (active)
same,normalized growth,"S. cerevisiae deletion strains, locus YLR262C, strain YPT6, active compounds read low",0.263 (active)
same,normalized growth,"S. cerevisiae deletion strains, locus YLR268W, strain sec22, active compounds read low",0.62 (active)
same,normalized growth,"S. cerevisiae deletion strains, locus YLR320W, strain mms22, active compounds read low",0.674 (active)
same,normalized growth,"S. cerevisiae deletion strains, locus YLR330W, strain CHS5, active compounds read low",0.663 (active)
same,normalized growth,"S. cerevisiae deletion strains, locus YLR342W, strain FKS1 (second series), active compounds read low",0.51 (active)
same,normalized growth,"S. cerevisiae deletion strains, locus YLR342W, strain FKS1, active compounds read low",0.765 (active)
same,normalized growth,"S. cerevisiae deletion strains, locus YLR357W, strain rsc2, active compounds read low",0.717 (active)
same,normalized growth,"S. cerevisiae deletion strains, locus YLR370C, strain arc18, active compounds read low",0.738 (active)
same,normalized growth,"S. cerevisiae deletion strains, locus YLR371W, strain rom2, active compounds read low",0.636 (active)
same,normalized growth,"S. cerevisiae deletion strains, locus YLR384C, strain iki3, active compounds read low",0.906 (active)
same,normalized growth,"S. cerevisiae deletion strains, locus YLR418C, strain cdc73, active compounds read low",0.357 (active)
same,normalized growth,"S. cerevisiae deletion strains, locus YML016C, strain PPZ1, active compounds read low",0.455 (active)
same,normalized growth,"S. cerevisiae deletion strains, locus YML032C, strain rad52, active compounds read low",0.872 (active)
same,normalized growth,"S. cerevisiae deletion strains, locus YML120C, strain ndi1, active compounds read low",0.887 (active)
same,normalized growth,"S. cerevisiae deletion strains, locus YML124C, strain tub3, active compounds read low",0.827 (active)
same,normalized growth,"S. cerevisiae deletion strains, locus YMR058W, strain fet3, active compounds read low",0.104 (active)
same,normalized growth,"S. cerevisiae deletion strains, locus YMR078C, strain ctf18, active compounds read low",0.909 (active)
same,normalized growth,"S. cerevisiae deletion strains, locus YMR125W, strain sto1, active compounds read low",0.929
same,normalized growth,"S. cerevisiae deletion strains, locus YMR129W, active compounds read low",0.838 (active)
same,normalized growth,"S. cerevisiae deletion strains, locus YMR205C, strain PFK2, active compounds read low",0.639 (active)
same,normalized growth,"S. cerevisiae deletion strains, locus YMR223W, strain ubp8, active compounds read low",0.685 (active)
same,normalized growth,"S. cerevisiae deletion strains, locus YMR231W, strain pep5, active compounds read low",0.336 (active)
same,normalized growth,"S. cerevisiae deletion strains, locus YMR307W, strain GAS1, active compounds read low",0.328 (active)
same,normalized growth,"S. cerevisiae deletion strains, locus YNL067W, strain RPL9B, active compounds read low",0.496 (active)
same,normalized growth,"S. cerevisiae deletion strains, locus YNL071W, strain lat1, active compounds read low",0.709 (active)
same,normalized growth,"S. cerevisiae deletion strains, locus YNL128W, strain TEP1, active compounds read low",0.319 (active)
same,normalized growth,"S. cerevisiae deletion strains, locus YNL153C, strain GIM3, active compounds read low",0.577 (active)
same,normalized growth,"S. cerevisiae deletion strains, locus YNL183C, strain NPR1, active compounds read low",0.98
same,normalized growth,"S. cerevisiae deletion strains, locus YNL209W, strain ssb2, active compounds read low",0.335 (active)
same,normalized growth,"S. cerevisiae deletion strains, locus YNL233W, strain BNI4, active compounds read low",0.479 (active)
same,normalized growth,"S. cerevisiae deletion strains, locus YNL248C, strain rpa49, active compounds read low",0.859 (active)
same,normalized growth,"S. cerevisiae deletion strains, locus YNL250W, strain rad50, active compounds read low",0.927
same,normalized growth,"S. cerevisiae deletion strains, locus YNL271C, strain bni1, active compounds read low",0.858 (active)
same,normalized growth,"S. cerevisiae deletion strains, locus YNL298W, strain CLA4, active compounds read low",0.914
same,normalized growth,"S. cerevisiae deletion strains, locus YNL307C, strain MCK1, active compounds read low",0.745 (active)
same,normalized growth,"S. cerevisiae deletion strains, locus YNL322C, strain KRE1 (second series), active compounds read low",0.971
same,normalized growth,"S. cerevisiae deletion strains, locus YNL322C, strain KRE1, active compounds read low",0.415 (active)
same,normalized growth,"S. cerevisiae deletion strains, locus YNR049C, strain mso1, active compounds read low",0.895 (active)
same,normalized growth,"S. cerevisiae deletion strains, locus YNR052C, strain pop2, active compounds read low",0.713 (active)
same,normalized growth,"S. cerevisiae deletion strains, locus YOL006C, strain TOP1, active compounds read low",0.167 (active)
same,normalized growth,"S. cerevisiae deletion strains, locus YOL012C, strain htz1",0.446
same,normalized growth,"S. cerevisiae deletion strains, locus YOL147C, strain pex11, active compounds read low",0.914 (active)
same,normalized growth,"S. cerevisiae deletion strains, locus YOR001W, strain rrp6, active compounds read low",0.873 (active)
same,normalized growth,"S. cerevisiae deletion strains, locus YOR061W, strain CKA2, active compounds read low",0.682 (active)
same,normalized growth,"S. cerevisiae deletion strains, locus YOR069W, strain VPS5, active compounds read low",0.614 (active)
same,normalized growth,"S. cerevisiae deletion strains, locus YOR070C, strain gyp1, active compounds read low",0.739 (active)
same,normalized growth,"S. cerevisiae deletion strains, locus YOR080W, strain dia2, active compounds read low",0.777 (active)
same,normalized growth,"S. cerevisiae deletion strains, locus YOR083W, strain WHI5, active compounds read low",0.695 (active)
same,normalized growth,"S. cerevisiae deletion strains, locus YOR106W, strain vam3, active compounds read low",0.27 (active)
same,normalized growth,"S. cerevisiae deletion strains, locus YOR136W, strain idh2, active compounds read low",0.909 (active)
same,normalized growth,"S. cerevisiae deletion strains, locus YOR144C, strain elg1, active compounds read low",0.94
same,normalized growth,"S. cerevisiae deletion strains, locus YOR184W, strain ser1, active compounds read low",0.5 (active)
same,normalized growth,"S. cerevisiae deletion strains, locus YOR231W, strain MKK1, active compounds read low",1.03
same,normalized growth,"S. cerevisiae deletion strains, locus YOR265W, strain rbl2, active compounds read low",0.71 (active)
same,normalized growth,"S. cerevisiae deletion strains, locus YOR270C, strain vph1, active compounds read low",0.306 (active)
same,normalized growth,"S. cerevisiae deletion strains, locus YOR290C, strain snf2, active compounds read low",0.754 (active)
same,normalized growth,"S. cerevisiae deletion strains, locus YOR316C, strain cot1, active compounds read low",0.903 (active)
same,normalized growth,"S. cerevisiae deletion strains, locus YPL051W, strain arl3, active compounds read low",0.439 (active)
same,normalized growth,"S. cerevisiae deletion strains, locus YPL055C, strain LGE1, active compounds read low",0.363 (active)
same,normalized growth,"S. cerevisiae deletion strains, locus YPL078C, strain atp4, active compounds read low",0.845 (active)
same,normalized growth,"S. cerevisiae deletion strains, locus YPL106C, strain sse1, active compounds read low",0.65 (active)
same,normalized growth,"S. cerevisiae deletion strains, locus YPL240C, strain hsp82, active compounds read low",0.81 (active)
same,normalized growth,"S. cerevisiae deletion strains, locus YPL241C, strain CIN2, active compounds read low",0.719 (active)
same,normalized growth,"S. cerevisiae deletion strains, locus YPL256C, strain CLN2, active compounds read low",1.06
same,normalized growth,"S. cerevisiae deletion strains, locus YPR119W, strain clb2, active compounds read low",0.931 (active)
same,normalized growth,"S. cerevisiae deletion strains, locus YPR141C, strain kar3, active compounds read low",0.942
same,normalized growth,"S. cerevisiae deletion strains, locus YPR163C, strain tif3, active compounds read low",0.844 (active)
same,normalized growth,"S. cerevisiae deletion strains, locus YPR167C, strain met16, active compounds read low",0.734 (active)
same,normalized growth,"S. cerevisiae deletion strains, strain wtn01, active compounds read low",0.751 (active)
same,normalized growth,"S. cerevisiae strains, strain wild type, active compounds read low",0.246 (active)
